Compound activity as filed in PubChem BioAssay.
Shown are actives, neighbours in structure and some others; about 11% of the full set was active somewhere.
Ins promoter up: MIN6 insulin promoter up-regulation. MIN6 insulin promoter-GFP reporter, high-content imaging; hits give high values. z-score at 5 µM. actives 0.3% (n = 190,000). AID 1625;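 active = z-score above 3 at 5 µM with at least 500 cells counted in the well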
Insulin prom inh: TRM-6 insulin promoter activity inhibition. TRM-6 cells (human fetal islet line), insulin promoter-eGFP reporter, imaging; reporter expression induced with tamoxifen. inhibition, % at 2 µM. actives 0.9% (n = 130,000);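 active = inhibition above the mean plus 3 SD, with well images judged a real hit on visual review, cut at about 60% in these data, passing the limit was not always enough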
Autophagy mod: alters autophagy in cells | calls only at 10 µM (by protocol) | AID 463193 | MEF GFP-LC3 puncta imaging; test concentration mostly 10 µM | actives 0.98% (n = 190,000);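 active = percentage of spot-positive cells more than 3 SD above its plate mean, without a fluorescence outlier flag or 80% toxicity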;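 also: spot-positive cell cutoff set from DMSO-treated cells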
Lmaj promast: Leishmania major promastigote growth inhibition | Leishmania major promastigotes, resazurin fluorescence viability | inhibition, % at 10 µM | actives 9% (n = 200,000) | AID 1063; in the data active = inhibition above about 50%;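 also: promastigotes grown with compound for 44 hours at 28 °C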
WT yeast gro inh: growth inhibition of WT yeast, mitochondrial fusion screen; mitochondrial fusion phenotypic screen, WT strain; inhibition, % at 10 µM; actives 2.1% (n = 190,000); in the data active = inhibition above about 58%; tested in S. cerevisiae
* marks the source's active call; other numbers are inactive results; i = inactive; x = no result shown; + = active, no number.

SMILES | Ins promoter up | Insulin prom inh | Autophagy mod | Lmaj promast | WT yeast gro inh
O=C(C1=C[C@H](c2ccc(C(F)(F)F)cc2)C[C@H](OCc2ccc(CO)cc2)O1)N1CCN(Cc2ccc3c(c2)OCO3)CC1 | 1.02 | x | i | 45.0 | 48.5
N#CC(c1ccccc1)c1ccc(C(=O)c2ccc(F)cc2)cc1 (stereo unspecified) | -1.08 | -3.2 | i | 59.9* | 45.0
CCOC(=O)Cc1c(C)nc2c(-c3ccc(Cl)cc3)c(C)[nH]n2c1=O | x | 4.2 | i | 95.5* | 7.5
O=c1c2ccccc2nnn1Cc1ccc2ccccc2c1 | -0.38 | x | i | -6.4 | -7.5
CCc1ccc(N/C(SC)=C(/C#N)C(N)=O)cc1 | 0.47 | -6.2 | i | -6.1 | 7.0
CCCN1C(=O)/C(=C/c2c(NCCCOC(C)C)nc3c(C)cccn3c2=O)SC1=S | x | -23.3 | + | -7.1 | -4.8
CCc1ccc(/C=C2\Oc3cc(OC(=O)N4CCOCC4)ccc3C2=O)cc1 | 0.21 | 6.9 | i | 93.0* | 21.5
COc1ccc(CN(C(=O)CSc2nnc(-c3c[nH]c4ccccc34)o2)c2ccc(F)cc2)cc1OC | -1.34 | -53.9 | i | 31.5 | 37.4
O=C(/C=C/c1ccccc1O)c1ccc(Cl)cc1 | -0.87 | x | i | 99.9* | 48.0
CCO/N=C(\C)c1c(O)c(CC)c(-c2ccccc2)n(-c2ccccc2)c1=O | x | -95.3 | i | -5.8 | -5.4
COc1ccc(CNC(=O)c2cnn3c(C(F)F)cc(C)nc23)cc1OC | 2.15 | x | i | -5.8 | 5.6
COc1cc(/C=C(\C#N)c2nc3ccccc3[nH]2)cc(OC)c1O | -0.25 | x | i | 7.6 | 2.7
O=C1Nc2ccc(Br)cc2/C1=C/C1CC=CCC1 (stereo unspecified) | -0.38 | x | i | 98.7* | 77.7
O=C(Nc1nc(-c2ccco2)c(-c2ccco2)s1)C1CCC1 | -0.94 | -28.0 | i | 85.6* | 52.4
COC(=O)C(Nc1ccccc1Cl)(c1cc(C)c(O)c(C)c1)C(F)(F)F (stereo unspecified) | -0.14 | 3.3 | i | 25.3 | 90.3*
CCOC(=O)CCC(=O)NNC(=O)COc1ccc(C(C)C)cc1Br | -0.08 | x | i | -7.8 | 2.2
O=C(NC1CCCCC1)C(c1ccc(F)cc1)N(Cc1ccco1)C(=O)c1ccccn1 (stereo unspecified) | 0.42 | -26.7 | i | -2.3 | -5.1
CC(OC(=O)c1ccc2c(=O)n3c(nc2c1)CCCCC3)C(=O)Nc1ccc(F)cc1Cl (stereo unspecified) | 1.11 | -1.3 | i | 55.5* | 17.9
Clc1ccc(OCCn2ccnc2)c2ccccc12 | -0.84 | -33.3 | i | 96.3* | 13.3
CC(=O)c1cccc(Nc2nc(=O)c3cccnc3s2)c1 | 0.12 | -20.0 | i | 3.2 | 2.3
O=C(C[n+]1cc(-c2ccccc2)n2c1CCCCC2)c1ccc(Cl)cc1 | -0.36 | x | i | 69.5* | 12.2
Cn1c(=O)n(Cc2ccc(F)cc2)c(=O)c2c1nc1n2CCCN1C1CCCCC1 | -0.99 | -27.8 | i | 3.0 | 22.1
CCn1c(-c2ccc(-c3ccccc3)cc2)c[nH]c1=S | -0.81 | -35.7 | i | 16.4 | -4.7
COCCCNC(=O)CN(CCc1ccccc1)S(=O)(=O)c1ccc(C)cc1 | 0.76 | x | i | 3.1 | 13.9
Cc1ccc(-n2nc3ccc(NC(=O)/C=C/c4ccco4)cc3n2)cc1 | -0.35 | -42.3 | i | 59.5* | 9.1
SMILES | Ins promoter up | Insulin prom inh | Autophagy mod | Lmaj promast | WT yeast gro inh
CS(=O)(=O)N1CCC(C(=O)Nc2ccccc2)CC1 | 0.52 | 3.1 | i | -6.0 | -11.5
CC(C)CN1C(=O)C(=Nc2cccnc2)c2ccccc21 | 0.18 | x | i | 82.2* | 8.2
Cc1ccc(-c2csc3nc(C)n(N)c(=O)c23)cc1 | 0.83 | -66.7 | i | -6.0 | -4.3
COc1ccc(-c2cc(C(F)(F)F)nc(SCC(=O)NCc3cccs3)n2)cc1OC | -0.08 | 5.9 | i | 9.5 | 12.0
Cc1noc(C)c1S(=O)(=O)N1CCCC(C(=O)c2cccc(OC(C)C)c2)C1 (stereo unspecified) | -0.19 | x | i | 55.7* | 17.5
COc1cccc(Nc2ccc(C(=O)O)cc2[N+](=O)[O-])c1 | 0.06 | 28.1 | i | -2.4 | -7.9
Cc1cccc(NC(=O)C2C(c3ccccc3)C2(Cl)Cl)c1 (stereo unspecified) | -1.43 | x | i | 28.9 | 63.6*
COc1ccc(NC(=O)CCc2nc3ccccc3[nH]2)cc1 | 0.37 | 0.0 | i | 0.1 | -10.7
